The values below come from paper PMC8384837, “Expanding the binding specificity for RNA recognition by a PUF domain”.

Substitutions are numbered along the chain they refer to.

Common to all, as to assay: yeast three-hybrid, YBZ-1, SC-Leu-His + 0.5 mM 3-AT, 4 days
What all share (settings): tags: N-Gal4 AD-HA kept; label: inside an RPR1-promoter hybrid RNA with tandem MS2 sites; ssRNA

One experiment deals with T1, PUM1 PUF domain R6-IYV (Homo sapiens, UniProt Q14671 828-1176, N1043I;Q1047V).
T1 sequence: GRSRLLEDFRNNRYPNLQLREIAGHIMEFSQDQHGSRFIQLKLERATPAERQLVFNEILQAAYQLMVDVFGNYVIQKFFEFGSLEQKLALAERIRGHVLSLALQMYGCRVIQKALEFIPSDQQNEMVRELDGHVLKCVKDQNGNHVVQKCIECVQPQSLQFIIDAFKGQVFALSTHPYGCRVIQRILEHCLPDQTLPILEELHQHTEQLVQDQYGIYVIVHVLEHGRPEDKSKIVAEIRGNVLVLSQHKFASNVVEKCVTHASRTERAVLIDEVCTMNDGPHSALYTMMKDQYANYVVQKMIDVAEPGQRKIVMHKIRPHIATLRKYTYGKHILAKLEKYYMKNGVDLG
An outline of the steps:
(§1)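 A centromeric plasmid in strain YBZ-1 co-expressed Pumilio-1 PUF domain libraries, randomized at the three base-contacting residues of each repeat, with matching RNA elements; the strain carries a LexA–MS2 coat fusion and a HIS3 reporter. After four days on SC-Leu (input) or SC-Leu-His + 0.5 mM 3-AT (selection), the repeat regions were PCR-amplified and Illumina-sequenced. The interaction score is the log change in variant frequency from input to selection, using log2 and a pseudocount of 1 where absent.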

In a further experiment the target is T2, PUM1 PUF domain R6-CFC (Homo sapiens, UniProt Q14671 828-1176, N1043C;Y1044F;Q1047C).
T2 sequence: T1 sequence with I216C, Y217F, V220C
An outline of the steps:
as §1

Another experiment deals with PUM1 PUF domain R5-KHG (Homo sapiens, UniProt Q14671 828-1176, C1007K;R1008H;Q1011G). An outline of the steps: as §1
The next experiment addresses PUM1 PUF domain R4-DHE (Homo sapiens, UniProt Q14671 828-1176, N971D;Q975E). An outline of the steps: as §1
The target in another experiment is PUM1 PUF domain R4-SWG (Homo sapiens, UniProt Q14671 828-1176, N971S;H972W;Q975G). An outline of the steps:
as §1

Another experiment concerns the target PUM1 PUF domain R7-RCQ (Homo sapiens, UniProt Q14671 828-1176, S1079R;N1080C;E1083Q). An outline of the steps: as §1
The target in another experiment is PUM1 PUF domain R5-QKC (Homo sapiens, UniProt Q14671 828-1176, C1007Q;R1008K;Q1011C). An outline of the steps:
as §1

Another experiment deals with PUM1 PUF domain R2-EWT (Homo sapiens, UniProt Q14671 828-1176, N899E;Y900W;Q903T). An outline of the steps: as §1

Take “GGCUAGAACUAGUGGAUCCCCCGGCGCCCGGCGGCUCGAGCCCGGGUAAGUGUAAAUAGUCUGCAUGCCGCCGGGCGCCAUGCCUGCAGGUCGACUCUAGAAAACAUG”: the binding signal in the experiment with PUM1 PUF domain R6-IYV was 2.91 log2 enrichment (interaction score); with PUM1 PUF domain R6-CFC it was 1.34 log2 enrichment (interaction score); with PUM1 PUF domain R5-KHG, 3.79 log2 enrichment (interaction score).
For the sequence “GGCUAGAACUAGUGGAUCCCCCGGCGCCCGGCGGCUCGAGCCCGGGUAAGUGAAAAUAGUCUGCAUGCCGCCGGGCGCCAUGCCUGCAGGUCGACUCUAGAAAACAUG”, the binding signal with PUM1 PUF domain R6-CFC was 4.06 log2 enrichment (interaction score).
For “GGCUAGAACUAGUGGAUCCCCCGGCGCCCGGCGGCUCGAGCCCGGGUAAGUGUACAUAGUCUGCAUGCCGCCGGGCGCCAUGCCUGCAGGUCGACUCUAGAAAACAUG”, the binding signal with PUM1 PUF domain R4-DHE was 2.01 log2 enrichment (interaction score).
As to “GGCUAGAACUAGUGGAUCCCCCGGCGCCCGGCGGCUCGAGCCCGGGUAAGUGUAUAUAGUCUGCAUGCCGCCGGGCGCCAUGCCUGCAGGUCGACUCUAGAAAACAUG”, the binding signal with PUM1 PUF domain R4-DHE was 4.57 log2 enrichment (interaction score); in the experiment with PUM1 PUF domain R4-SWG, 2.5 log2 enrichment (interaction score).
In the case of “GGCUAGAACUAGUGGAUCCCCCGGCGCCCGGCGGCUCGAGCCCGGGUAAGUCUAAAUAGUCUGCAUGCCGCCGGGCGCCAUGCCUGCAGGUCGACUCUAGAAAACAUG”, the binding signal in the experiment with PUM1 PUF domain R7-RCQ was 2.3 log2 enrichment (interaction score).
With “GGCUAGAACUAGUGGAUCCCCCGGCGCCCGGCGGCUCGAGCCCGGGUAAGUGUUAAUAGUCUGCAUGCCGCCGGGCGCCAUGCCUGCAGGUCGACUCUAGAAAACAUG”, the binding signal with PUM1 PUF domain R5-QKC was 3.74 log2 enrichment (interaction score).
Take “GGCUAGAACUAGUGGAUCCCCCGGCGCCCGGCGGCUCGAGCCCGGGUAAGUGUAAAAAGUCUGCAUGCCGCCGGGCGCCAUGCCUGCAGGUCGACUCUAGAAAACAUG”: the binding signal in the experiment with PUM1 PUF domain R2-EWT is 2.39 log2 enrichment (interaction score).
